{"source": "PubChem BioAssay (EPA / NIEHS)", "note": "Results filed as inconclusive are left out. Activity calls are given as the source filed them. Rule for the calls: active = hit-call score of the fitted dose curve at least 0.9, where 1 is the maximum; inconclusive = response in the unintended direction; inactive = score below 0.9.", "data": [{"target": "human Thyroid Receptor alpha (THRa1), THRA (gene 7067) (UniProt P10827)", "sequence (P10827 whole entry, looked up, the tested form may be a part)": "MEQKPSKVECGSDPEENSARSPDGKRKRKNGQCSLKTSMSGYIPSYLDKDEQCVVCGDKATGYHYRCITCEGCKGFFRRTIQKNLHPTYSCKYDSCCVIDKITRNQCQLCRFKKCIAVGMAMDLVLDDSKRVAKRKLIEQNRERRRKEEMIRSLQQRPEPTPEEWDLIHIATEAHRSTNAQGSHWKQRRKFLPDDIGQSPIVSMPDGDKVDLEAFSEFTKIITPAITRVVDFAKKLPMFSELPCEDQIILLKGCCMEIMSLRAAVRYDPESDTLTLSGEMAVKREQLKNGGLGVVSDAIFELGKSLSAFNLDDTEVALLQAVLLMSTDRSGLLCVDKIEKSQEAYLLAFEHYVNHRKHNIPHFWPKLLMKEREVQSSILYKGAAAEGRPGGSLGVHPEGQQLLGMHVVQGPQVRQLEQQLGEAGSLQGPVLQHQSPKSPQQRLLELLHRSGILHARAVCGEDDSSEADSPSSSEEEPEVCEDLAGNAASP", "test": "ATG_THRa1_TRANS: Attagene TRANS-FACTORIAL HepG2 Assay for human Thyroid Receptor alpha (THRa1) (AID 2283014)", "how_it_was_run": "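Transient HepG2 transfection, NR-Gal4 chimera driving GAL4-UAS reporters; 24 h compound exposure; total RNA, oligo(dT) RT, PCR, fluorescent primer extension, capillary electrophoresis. Upward direction vs DMSO control.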", "values": [{"smiles": "CCCCCCCCCCOC(C)=O", "outcome": "inactive"}, {"smiles": "NC(=O)NNC(N)=O", "outcome": "inactive"}, {"smiles": "Cc1ccc(C(C)(C)C)cc1", "outcome": "inactive"}, {"smiles": "OC1OCCOC1O", "note": "(centres undefined)", "outcome": "inactive"}, {"smiles": "O=S(=O)(O)c1ccccc1C=Cc1ccc(-c2ccc(C=Cc3ccccc3S(=O)(=O)O)cc2)cc1", "outcome": "inactive"}, {"smiles": "CC1=Nc2ccc3ccccc3c2C1(C)C", "outcome": "inactive"}, {"smiles": "O=C1C=CC(=O)O1", "outcome": "inactive"}, {"smiles": "COC(=O)c1ccc2cc(C(=O)OC)ccc2c1", "outcome": "inactive"}, {"smiles": "COc1ccc([C@@H]2CC(=O)c3c(O)cc(O[C@@H]4O[C@H](CO[C@@H]5O[C@@H](C)[C@H](O)[C@@H](O)[C@H]5O)[C@@H](O)[C@H](O)[C@H]4O)cc3O2)cc1OC", "outcome": "inactive"}, {"smiles": "O=C1CCCC(=O)O1", "outcome": "inactive"}, {"smiles": "O=C(O)CCCCCCCCCC(=O)O", "outcome": "inactive"}, {"smiles": "CC1=NN(c2cc(S(=O)(=O)O)ccc2Cl)C(=O)C1N=Nc1ccccc1", "note": "(centres undefined)", "outcome": "inactive"}, {"smiles": "COC(F)(F)C(F)(C(F)(F)F)C(F)(F)F", "outcome": "inactive"}, {"smiles": "Nc1nc2ccccc2[nH]1", "outcome": "inactive"}, {"smiles": "CC(C)(C)C(=O)C=Cc1ccc(Cl)cc1", "outcome": "inactive"}, {"smiles": "CC(C)(Oc1ccc(C2CC2(Cl)Cl)cc1)C(=O)O", "note": "(centres undefined)", "outcome": "inactive"}, {"smiles": "Cc1ccc2oc(=O)ccc2c1", "outcome": "inactive"}, {"smiles": "COc1c2ccoc2cc2oc(=O)ccc12", "outcome": "inactive"}, {"smiles": "OCCN(CCO)c1ccccc1", "outcome": "inactive"}, {"smiles": "CCC(CO)CO", "outcome": "inactive"}, {"smiles": "Cc1cccc(C(=O)O)c1", "outcome": "inactive"}, {"smiles": "C=CC(=O)OCCC(=O)O", "outcome": "inactive"}, {"smiles": "O=P(O)(O)Oc1ccccc1", "AC50": "8.7 µM (active)"}, {"smiles": "O=C1OC(=O)c2cc(Oc3ccc4c(c3)C(=O)OC4=O)ccc21", "outcome": "inactive"}]}]}
